Source: paper PMC11062922 (Nature Chemical Biology, 2023)
Where two headings read alike, the source gives them in different places.

Key:
Parameters in all cases: species or system human, MV4-11 + K-562 + COLO205 + SK-N-BE2 + OVCAR-8
MAPK7 = settings: read-out: apparent Kd; compound concentrations: 100 nM and 1000 nM (sheet 'Samples'), CATDS: 3.9838262564481702E-3; n = 1
TESK1 = settings: read-out: apparent Kd; compound concentrations: 100 nM and 1000 nM (sheet 'Samples'), CATDS: 1.6628532352141699E-2; n = 1
TUBB6 = settings: read-out: apparent Kd; compound concentrations: 100 nM and 1000 nM (sheet 'Samples'), CATDS: 3.8955620012379099E-3; n = 1
PRKCB = settings: compound concentrations:0.3nM, 1nM, 3nM, 10nM, 30nM, 100nM, 300nM, 1000nM,R2:0.978843793099339,slope:1.0046603573044399,EC50 Standard Error, by the legend:Standard error of the EC50 estimation as provided by the drc package.
PRKCD = settings: compound concentrations:0.3nM, 1nM, 3nM, 10nM, 30nM, 100nM, 300nM, 1000nM,R2:0.97536342523711195,slope:1.1087330186118201,EC50 Standard Error, by the legend:Standard error of the EC50 estimation as provided by the drc package.
PRKCQ = settings: compound concentrations:0.3nM, 1nM, 3nM, 10nM, 30nM, 100nM, 300nM, 1000nM,R2:0.97430848163672201,slope:0.92336588926382501,EC50 Standard Error, by the legend:Standard error of the EC50 estimation as provided by the drc package.
PRKCA = settings: compound concentrations:0.3nM, 1nM, 3nM, 10nM, 30nM, 100nM, 300nM, 1000nM,R2:0.94698851760637903,slope:2.0520697350296202,EC50 Standard Error, by the legend:Standard error of the EC50 estimation as provided by the drc package.
TESK2 = settings: read-out: apparent Kd; compound concentrations:100 nM and 1000 nM (sheet 'Samples'); n = 1
PRKACG [1] = settings: compound concentrations:0.3nM, 1nM, 3nM, 10nM, 30nM, 100nM, 300nM, 1000nM,R2:0.71933853436235096,slope:7.8735043887932097,EC50 Standard Error, by the legend:Standard error of the EC50 estimation as provided by the drc package.
PRKACG [2] = settings: read-out: apparent Kd, compound concentrations: 100 nM and 1000 nM (sheet 'Samples'), n = 1
MTHFD1 = settings: read-out: apparent Kd, compound concentrations: 100 nM and 1000 nM (sheet 'Samples'), n = 1
ADK = settings: read-out: apparent Kd, compound concentrations: 100 nM and 1000 nM (sheet 'Samples'), n = 1
CDC42 = settings: read-out: apparent Kd, n = 1
GALK1 = settings: read-out: apparent Kd, compound concentrations: 100 nM and 1000 nM (sheet 'Samples'), n = 1
RAB5C = settings: read-out: apparent Kd, n = 1
EIF2AK1 = settings: read-out: apparent Kd, n = 1
NNT = settings: read-out: apparent Kd, compound concentrations: 100 nM and 1000 nM (sheet 'Samples'), n = 1
NME2;NME2P1 = settings: read-out: apparent Kd, n = 1
PKM = settings: read-out: apparent Kd, n = 1
IARS = settings: read-out: apparent Kd, compound concentrations: 100 nM and 1000 nM (sheet 'Samples'), n = 1
[3] = compound concentrations:100 nM and 1000 nM (sheet 'Samples')
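For EC50 in this document: competition pulldown with Kinobeads ε in cell lysates, inhibitor preincubated 45 min at 4 °C, bound kinases quantified by LC–MS/MS against DMSO control.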
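For Kd in this document: competition pulldown with Kinobeads ε in cell lysates, inhibitor preincubated 45 min at 4 °C, bound kinases quantified by LC–MS/MS against DMSO control.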

SMILES: Cn1ncc2c(N)ncnc21 [SKF-18267]
- potency estimated from few doses (MAPK7): 1.35 µM
- potency estimated from few doses (TESK1): 0.136 µM
- potency estimated from few doses (TUBB6): 1.43 µM

SMILES: CCn1c(-c2nonc2N)nc2c(C#CC(C)(C)O)nc(OCCN)cc21.CCn1c(-c2nonc2N)nc2c(C#CC(C)(C)O)nc(OCCN)cc21.Cl.Cl [GSK902056A]
- EC50 (PRKCB): 0.41 µM
- Kd (PRKCB; read-out: apparent Kd): 0.401 µM
- EC50 (PRKCD): 0.124 µM
- Kd (PRKCD; read-out: apparent Kd): 0.124 µM
- EC50 (PRKCQ): 0.0587 µM
- Kd (PRKCQ; read-out: apparent Kd): 0.0587 µM

SMILES: Cc1cccc(Nc2nc(N[C@H]3CCCC[C@H]3N)ncc2C(N)=O)c1.Cl [GSK986310C]
- EC50 (PRKCA): 0.446 µM
- Kd (PRKCA; read-out: apparent Kd): 0.272 µM

SMILES: Cc1cccc(-c2nc(Nc3ccncc3)c3sccc3n2)n1 [GW869641X]
- potency estimated from few doses (TESK2): 1.88 µM

SMILES: CCn1c(-c2nonc2N)nc2c(C#CC(C)(C)O)nc(OCCNC)cc21.Cl [GSK949675A]
- EC50 (PRKACG [1]): 0.303 µM
- Kd (PRKACG [1]; read-out: apparent Kd): 0.262 µM

SMILES: Cc1ccccc1-n1ncc(C(=O)c2ccccc2)c1N [RO1151248-000]
- potency estimated from few doses (PRKACG [2]; CATDS: 2.9121921896178699E-2): 0.613 µM

SMILES: CCN(CC)Cc1ccc(Nc2nccc(-c3cnn4ncccc34)n2)cc1 [GW780056X]
- potency estimated from few doses (MTHFD1; CATDS: 2.2377842490129501E-2): 0.921 µM

SMILES: O=C1N=C(NCc2c(Cl)cccc2Cl)S/C1=C\c1ccc2ncccc2c1 [RO4600445-000]
- potency estimated from few doses (ADK; CATDS: 0.24369856841726101): 1.35 µM

SMILES: Cl.Cl.NC(CNC(=O)c1cc(Br)c(-c2ccnc3[nH]ccc23)s1)c1ccccc1.NC(CNC(=O)c1cc(Br)c(-c2ccnc3[nH]ccc23)s1)c1ccccc1 (stereo not shown) [GSK1322949A]
- potency estimated from few doses (CDC42; compound concentrations: 100 nM and 1000 nM (sheet 'Samples'), CATDS: 2.9749426965709602E-2): 1.24 µM
- potency estimated from few doses (GALK1; CATDS: 2.6759379349231501E-2): 1.6 µM
- potency estimated from few doses (MTHFD1; CATDS: 2.96394051410106E-2): 1.25 µM
- potency estimated from few doses (RAB5C; compound concentrations: 100 nM and 1000 nM (sheet 'Samples'), CATDS: 2.6344655895194399E-2): 1.67 µM

SMILES: CCn1c(-c2nonc2N)nc2c(C#CC(C)(C)O)nc(O[C@@H](CN)c3ccccc3)cc21.O=C(O)C(F)(F)F [GSK1007102B]
- potency estimated from few doses (EIF2AK1; [3]): 0.996 µM

SMILES: COc1ccc(-c2cc3c(N)ncnc3o2)cc1 [GW642138X]
- potency estimated from few doses (NNT; CATDS: 0.135417913174183): 1.07 µM

SMILES: O=C1N=C(NCc2cccs2)O/C1=C\c1ccc2ncccc2c1 [RO4624208-000]
- potency estimated from few doses (ADK; CATDS: 4.98118638137824E-2): 1.39 µM

SMILES: Cc1cccc(Nc2nc(N[C@H]3CCNC3)ncc2C(N)=O)c1.Cl [GSK2197149A]
- potency estimated from few doses (NME2;NME2P1; [3]): 1.46 µM

SMILES: COc1cc(Nc2nccc(N3CCC(NC(=O)c4cccc(NC(C)=O)c4)C3)n2)cc(OC)c1OC (stereo not shown) [GSK1379754A]
- potency estimated from few doses (PKM; compound concentrations: 100 nM and 1000 nM (sheet 'Samples'), CATDS: 8.1586836054847095E-2): 1.9 µM

SMILES: CCn1c(-c2cccnc2O)nc2cnccc21 [SB-736715]
- potency estimated from few doses (EIF2AK1; compound concentrations: 100 nM and 1000 nM (sheet 'Samples'), CATDS: 1.2624621535744099E-2): 1.92 µM

SMILES: CS(=O)(=O)Nc1cccc(-c2ccc3c(NC(=O)C4CC4)n[nH]c3c2)c1 [SB-742864]
- potency estimated from few doses (GALK1; CATDS: 0.105390971488214): 1.82 µM
- potency estimated from few doses (NME2;NME2P1; compound concentrations: 100 nM and 1000 nM (sheet 'Samples'), CATDS: 0.103585369709675): 1.91 µM

SMILES: Nc1nc(Nc2ccccc2)cc(-c2ccc3c(N)n[nH]c3c2)n1 [GSK2225749A]
- potency estimated from few doses (TESK2): 1.62 µM

SMILES: CC(C)Nc1cc(-c2ccc3c(N)n[nH]c3c2)nc(N)n1 [GSK2221681A]
- potency estimated from few doses (CDC42; [3]): 1.53 µM

SMILES: O=C(O)C(F)(F)F.O=c1[nH]ccc2nc(N[C@@H]3CCNC3)nc(Nc3ccc4c(c3)S(=O)(=O)CC4)c12 [GSK2181306A]
- potency estimated from few doses (IARS; CATDS: 8.0761213761314007E-3): 1.86 µM

SMILES: NS(=O)(=O)c1ccc(N/N=C2\C(=O)Nc3ccc4ncccc4c32)cc1 [GW305178X]
- potency estimated from few doses (PRKACG [2]; CATDS: 4.9106390332169098E-2): 1.03 µM

SMILES: Cl.Nc1nc(-c2ccc3c(c2)C(=Cc2cc(Br)c(O)c(Br)c2)C(=O)N3)cs1 [GW407323A]
- potency estimated from few doses (NNT; CATDS: 3.26521392467971E-2): 0.987 µM

SMILES: COc1ccc(Nc2nccc(NCCNC(=O)Nc3cc(C)ccc3C)n2)cc1 [GSK1379899A]
- potency estimated from few doses (IARS; CATDS: 4.14736343029877E-2): 1.92 µM

SMILES: Nc1nc(-c2ccc3c(N)n[nH]c3c2)cc(N2CCCC(NC(=O)c3ccccc3)C2)n1 (stereo not shown) [GSK2286775B]
- potency estimated from few doses (RAB5C; [3]): 1.52 µM

SMILES: Cl.Cl.NCC(NCc1ccc(-c2ccnc3[nH]ccc23)s1)c1ccccc1.NCC(NCc1ccc(-c2ccnc3[nH]ccc23)s1)c1ccccc1 (stereo not shown) [GSK1321565A]
- potency estimated from few doses (PKM; [3]): 2.05 µM
